# DAX1 inh-1 – DAX1 (NR0B1) inhibition, primary screen; HEK293T StAR-luciferase reporter, SF-1/DAX-1 repression relief; inhibition, % at 6.8 µM; 370,000 tested, 1.1% active; AID 652010;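 active = inhibition above the mean over all tested compounds plus 3 SD, cut at about 3.6% in these data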;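 also: 0% = DAX-1 cells with DMSO and 100% = cells lacking DAX-1 with DMSO; higher inhibition means more luminescence from relief of DAX-1 repression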
# ssDAF12 agonist – activators of S. stercoralis DAF-12 nuclear receptor | 370,000 tested, 1% active | AID 652126 | HEK293 ssDAF-12/GRIP1 lit1-tk-luc reporter, luminescence; % of 3 µM dafachronic acid response | activation, % at 6.8 µM;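 active = activation above the mean over all tested compounds plus 3 SD, cut at about 0.9% in these data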;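 also: 0% = DMSO-only wells and 100% = 3 µM delta7-dafachronic acid wells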
# hgDAF-12 ag – hgDAF-12 agonism, primary luciferase screen | activation, % at 6.8 µM | HEK293 GAL4-hgDAF12 UAS-luciferase reporter, agonist luminescence; normalized to butyrate control | AID 687014 | 370,000 tested, 1.8% active;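 active = activation above a cutoff set at the mean of all screened compounds plus 3 SD, cut at about 10% in these data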;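 also: 0% = DMSO wells and 100% = sodium butyrate wells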
# hcDAF-12 act – activators of H. contortus DAF-12 nuclear receptor; HEK293 hcDAF-12 lit1-tk-luc reporter, luminescence; 0% DMSO, 100% Δ7-dafachronic acid; 370,000 tested, 1.4% active; AID 652067; activation, % at 6.8 µM;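 active = activation above the mean of all tested compounds plus 3 SD, cut at about 5.5% in these data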;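 also: 100% = response to 3 µM Δ7-dafachronic acid high control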
# DAX1 inh-2 – NR0B1 (DAX1) inhibition. P51843. HEK293 Gal4-DAX1 luciferase reporter, luminescence. inhibition, % at 6.75 µM. 340,000 tested, 0.99% active. AID 504766;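 active = inhibition above the mean over all tested compounds plus 3 SD, cut at about 4.2% in these data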;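 also: 0% = DAX1-transfected cells with DMSO and 100% = empty-vector control cells with DMSO; inhibition shows as a rise in luminescence from relieved DAX1 repression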
# DAX1 inh confirm – NR0B1 (human) inhibition, confirmation. shares compounds with DAX1 inh-1. HEK293T StAR-promoter luciferase reporter, SF-1/DAX-1 repression. inhibition, % at 6.8 µM. 2,400 tested, 87% active. AID 652134;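 active = inhibition above the average of every tested compound plus 3 SD, cut at about 3.8% in these data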;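 also: 0% = DAX-1 cells with DMSO and 100% = no DAX-1 control cells with DMSO; active compounds raise luminescence by relieving repression of the StAR reporter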
# Target sequence (P51843 whole entry, looked up): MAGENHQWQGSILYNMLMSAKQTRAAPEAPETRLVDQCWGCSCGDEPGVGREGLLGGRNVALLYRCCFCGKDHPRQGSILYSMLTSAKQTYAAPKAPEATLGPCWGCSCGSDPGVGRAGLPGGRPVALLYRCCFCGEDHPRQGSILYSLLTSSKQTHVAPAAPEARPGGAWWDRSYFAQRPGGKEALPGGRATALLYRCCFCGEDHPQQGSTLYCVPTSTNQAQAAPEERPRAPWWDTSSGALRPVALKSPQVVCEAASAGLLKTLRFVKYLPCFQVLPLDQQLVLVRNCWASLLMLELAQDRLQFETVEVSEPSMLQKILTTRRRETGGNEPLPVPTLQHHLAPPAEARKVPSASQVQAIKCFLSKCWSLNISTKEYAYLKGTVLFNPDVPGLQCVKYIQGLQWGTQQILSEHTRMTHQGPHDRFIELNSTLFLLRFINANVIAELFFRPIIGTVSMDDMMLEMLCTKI
# SF1 AF2mut Luc – nonselective inhibitor or artifact in SF-1 mutant DAX1 counter-screen; shares compounds with DAX1 inh-1; HEK293 StAR-luciferase, SF-1 AF2 mutant, luminescence; inhibition, % at 6.8 µM; 2,400 tested, 78% active; AID 652136;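 active = inhibition above the mean of all tested compounds plus 3 SD, cut at about 3% in these data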;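 also: 0% = DAX-1 transfected cells with DMSO and 100% = cells without DAX-1 with DMSO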
# LXRb hcDAF ctr – LXR-beta agonism as hcDAF-12 counter-screen; shares compounds with hcDAF-12 act; HEK293 Gal4-LXR tk-luc reporter, luminescence, 24 h; normalized: DMSO 0%, positive control 100%; activation, % at 6.8 µM; 3,400 tested, under 10 active; AID 743027;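 active = mean percent activation of the reporter above a cutoff set as the average over tested compounds plus their standard deviation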
# hcDAF12 ag – hcDAF-12 agonism, confirmation assay | shares compounds with hcDAF-12 act | HEK293 hcDAF-12 lit1-tk-luc reporter, luminescence; % of Δ7-dafachronic acid response | activation, % at 6.8 µM | 3,400 tested, 61% active | AID 743032;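 active = mean activation across triplicate tests above the threshold derived from the earlier primary screen, cut at about 5.5% in these data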;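 also: 0% = DMSO only wells and 100% = 3 µM Δ7-dafachronic acid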
# hgDAF12 conf – hgDAF-12 agonism, confirmation assay | activation, % at 6.8 µM | 3,300 tested, 80% active | AID 743050 | HEK293 GAL4-hgDAF12 luciferase reporter, agonist mode; percent of butyrate response | shares compounds with hgDAF-12 ag;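 active = mean activation over triplicate wells above the hit cutoff derived from the earlier primary screen, cut at about 11% in these data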;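 also: 0% = DMSO low control and 100% = 2 mM sodium butyrate high control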
# LXR ag 2 – LXR-beta agonism as DAF-12 counter-screen | shares compounds with hgDAF-12 ag | HEK293 Gal4-LXR luciferase reporter, 24 h | activation, % at 6.8 µM | 3,300 tested, under 10 active | AID 743051;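 active = mean activation of the triplicate above a set limit carried over from the primary screen, none filed active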
# Starred values were filed as active, the others as inactive; nt = no result shown. Only some compounds are listed: those with a hit (about 4.1% of all), similar ones and a draw of the others.
SMILES,DAX1 inh-1,ssDAF12 agonist,hgDAF-12 ag,hcDAF-12 act,DAX1 inh-2,DAX1 inh confirm,SF1 AF2mut Luc,hgDAF12 conf,LXR ag 2,others
CCCC(C)NNC(=O)c1cc2ccccc2[nH]1 (configuration not stated),0,-1,-1,0,2,nt,nt,nt,nt,
Nc1nc2c(ncn2[C@@H]2O[C@H](C(=O)NCC3CCCCC3)[C@@H](O)[C@H]2O)c(=O)[nH]1,-1,0,1,-1,nt,nt,nt,nt,nt,
O=C(Nc1ccc(F)c(F)c1)c1ccc2c(c1)OCO2,3,-1,6,2,1,nt,nt,nt,nt,
COC(=O)[C@]12C[C@H](CC(=O)N3CCCC3)C(=O)N(Cc3cccc4ccccc34)C1=C[C@H](C(C)(C)C)O[C@@H]2C,-1,-1,0,-1,nt,nt,nt,nt,nt,
CC(C)CC1NC(=S)N(C2CCCCC2)C1=O (configuration not stated),-1,0,0,1,1,nt,nt,nt,nt,
O=C(NC1=NCCS1)c1cccc(OC(F)F)c1,5.0*,0,16*,1,4.8*,14*,9.6*,14*,1,
CC(C)c1ccc(-n2nc3ccc(N)cc3n2)cc1,5.1*,2.2*,15*,9.8*,0,14*,7.8*,nt,nt,LXRb hcDAF ctr=2;hcDAF12 ag=18*
COc1ccc(C2=Nc3ccccc3N(C(=O)c3cccnc3)C2C(=O)NC2CCCC2)cc1 (configuration not stated),1,0,6,-1,nt,nt,nt,nt,nt,
Cn1cccc1C(=O)C(=O)Nc1ccc(Cl)cc1,5.1*,1.4*,14*,11*,0,15*,9.2*,20*,1,LXRb hcDAF ctr=2;hcDAF12 ag=8.6*
Brc1ccc(OCc2cn3ccccc3n2)cc1,6.5*,0,20*,4,0,9.2*,4.6*,16*,1,
CC(c1ccccc1)n1cc(C(=O)N2CCCN(Cc3ccccc3)CC2)nn1 (configuration not stated),-1,-2,-3,-1,nt,nt,nt,nt,nt,
C/C(=N\NC(=O)c1cccc2ccccc12)c1ccccn1,-1,-1,0,-2,-1,nt,nt,nt,nt,
COc1ccc(-c2csc(Nc3ccccc3)n2)cc1,7.4*,0,21*,5,2,13*,8.2*,20*,1,
COc1cccc(C(=O)Nc2ccc3c(C)cc(=O)oc3c2)c1,17*,1.0*,13*,6.1*,1,14*,10*,21*,1,
COC(=O)c1sc2nc3c(cc2c1N)CCCC3,5.1*,0,25*,6.5*,3,13*,6.8*,18*,1,
Cc1ccc(NC(=O)c2cc3nc(C)cc(C)n3n2)cc1,4.3*,1,16*,8.5*,0,nt,nt,17*,1,LXRb hcDAF ctr=1;hcDAF12 ag=5
O=C(Nc1ncccc1O)c1ccc2c(c1)OCO2,17*,0,37*,4,4,27*,14*,39*,0,
COc1ccc(CN(C)C(=O)C2CCCN(c3nc4ccccc4o3)C2)cc1 (configuration not stated),-1,-1,-1,-3,nt,nt,nt,nt,nt,
COc1ccc2c(c1OC)C(=O)N(c1cccc(C(F)(F)F)c1)C2,5.1*,0,19*,5.7*,2,13*,4.4*,15*,0,

# Screens: PubChem, The Scripps Research Institute Molecular Screening Center
